Test results taken from PubChem BioAssay (NCATS).
Values joined by “and” are separate entries in the source; they are usually repeats but may differ in a detail not shown here. Equal entries are not always repeated. Inconclusive results are not listed. Where a call stands in place of a potency, no number is given. Active and inactive are the calls of the source. Unless noted, calls follow the shape of the full dose curve. Bridge positions count the residues as written; N and C are the ends. Square brackets hold non-standard residues; d marks the D form. Peptide text beside a SMILES is read from it. hArg = N=C(N)NCCCC[C@H](N)C(=O)O; Mpa = O=C(O)CCS

Experiments:
[1] = qHTS for Inhibitors of the Functional Ribonucleoprotein Complex (vRNP) of Lassa (LASV) Arenavirus: LASV Primary Screen - GLuc reporter signal (AID 1347082; calls by dose curve; tested in HEK293 reporter line; also: nearly all actives have a fitted effect of over 60% in size)
[2] = qHTS for Inhibitors of the Functional Ribonucleoprotein Complex (vRNP) of Lassa (LASV) Arenavirus: Viability assay - alamar blue signal for LASV Primary Screen (AID 1347083; calls by dose curve; tested in HEK293 reporter line; also: nearly all actives have a fitted effect of over 80% in size)
[3] = qHTS for Inhibitors of the Functional Ribonucleoprotein Complex (vRNP) of Lymphocytic Choriomeningitis Arenaviruses (LCMV): Viability assay - alamar blue signal for LCMV Primary Screen (AID 1347085; calls by dose curve; tested in HEK293 reporter line; also: nearly all actives have a fitted effect of over 80% in size)
[4] = biological target: Nucleoprotein (Lymphocytic choriomeningitis virus (strain Armstrong)) (UniProt P09992); test: qHTS for Inhibitors of the Functional Ribonucleoprotein Complex (vRNP) of Lymphocytic Choriomeningitis Arenaviruses (LCMV): LCMV Primary Screen - GLuc reporter signal (AID 1347086); also: nearly all actives have a fitted effect of over 70% in size
Potency is read from the fitted curve at half-maximal effect.

Chain of Nucleoprotein (Lymphocytic choriomeningitis virus (strain Armstrong)) (P09992 whole entry, looked up): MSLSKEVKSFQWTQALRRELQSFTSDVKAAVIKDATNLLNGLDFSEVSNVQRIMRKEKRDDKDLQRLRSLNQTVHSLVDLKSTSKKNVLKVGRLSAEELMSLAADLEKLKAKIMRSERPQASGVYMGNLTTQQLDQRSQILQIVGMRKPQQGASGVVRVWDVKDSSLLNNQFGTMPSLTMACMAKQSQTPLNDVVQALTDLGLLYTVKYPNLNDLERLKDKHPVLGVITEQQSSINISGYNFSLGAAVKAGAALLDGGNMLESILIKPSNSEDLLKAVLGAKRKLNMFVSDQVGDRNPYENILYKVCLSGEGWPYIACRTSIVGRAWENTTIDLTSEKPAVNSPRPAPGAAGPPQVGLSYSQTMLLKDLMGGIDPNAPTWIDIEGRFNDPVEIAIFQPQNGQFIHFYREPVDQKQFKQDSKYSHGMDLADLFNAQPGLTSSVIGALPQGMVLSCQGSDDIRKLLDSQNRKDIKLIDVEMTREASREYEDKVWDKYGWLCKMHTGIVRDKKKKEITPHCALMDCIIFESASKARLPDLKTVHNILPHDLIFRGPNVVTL

Row | SMILES | Potency [1] | Potency [2] | Potency [3] | Potency [4]
1 | FC(F)(F)C(Cl)Br (stereo not given) | inactive | inactive | inactive | inactive
2 | OC[C@H]1O[C@@H](O[C@@H]2[C@@H](CO)O[C@](O)(CO)[C@H]2O)[C@H](O)[C@@H](O)[C@H]1O | inactive | inactive | inactive | inactive
3 | NC1(c2ccc(-c3nc4ccn5c(=O)[nH]nc5c4cc3-c3ccccc3)cc2)CCC1 | 19.3 µM (active) | 2.73 µM (active) and 5.62 µM (active) | 3.85 µM (active) | 3.06 µM (active)
4 | CN(C)CCCSc1ccccc1NC(=O)/C=C/c1ccccc1 | inactive | inactive | inactive | inactive
5 | CC(C)Cn1cnc2c1c(=O)n(C)c(=O)n2C | inactive | inactive | inactive | inactive
6 | CCCCCCc1ccc(O)cc1O | inactive | inactive | inactive | inactive
7 | CCCCN(CCCC)C(C(N)=O)c1ccc(OC)cc1 (stereo not given) | inactive | inactive | inactive | inactive
8 | Cc1c(-c2ccccc2)oc2c(C(=O)OCCN3CCCCC3)cccc2c1=O | inactive | inactive | inactive | inactive
9 | C[C@H](O)C(=O)Nc1c(I)c(C(=O)NC(CO)CO)c(I)c(C(=O)NC(CO)CO)c1I | inactive | inactive | inactive | inactive
10 | C[C@@]12CCC[C@H]1[C@@H]1CC[C@H]3C[C@@H](O)CC[C@]3(C)[C@H]1CC2 | inactive | inactive | inactive | inactive
11 | CN(C)CCN(Cc1ccccc1)c1ccccn1 | inactive | inactive | inactive | inactive
12 | CNC(=O)c1cnn(-c2nc(N)c3ncn([C@@H]4O[C@H](CO)[C@@H](O)[C@H]4O)c3n2)c1 | inactive | inactive | inactive | inactive
13 | CC(C)(C)c1ccc(C(O)CCCN2CCC(C(O)(c3ccccc3)c3ccccc3)CC2)cc1 (stereo not given) | inactive | inactive | inactive | inactive
14 | CCOc1cc(N)c(Cl)cc1C(=O)NCC1CN(Cc2ccc(F)cc2)CCO1 (stereo not given) | inactive | inactive | inactive | inactive
15 | CSc1ccc(/C=C2/C(C)=C(CC(=O)O)c3cc(F)ccc32)cc1 | inactive | inactive | inactive | inactive
16 | N[C@H]1CN(c2c(F)cc3c(=O)c(C(=O)O)cn(C4C[C@@H]4F)c3c2Cl)CC12CC2 (stereo not given in full) | inactive | inactive | inactive | inactive
17 | COc1ccccc1OC(=O)Oc1ccccc1OC | inactive | inactive | inactive | inactive
18 | OCC(O)CS (stereo not given) | inactive | inactive | inactive | inactive
19 | CC(=O)OCC(=O)[C@@]1(O)CCC2C3CCC4=CC(=O)CC[C@]4(C)C3[C@@H](O)C[C@@]21C (stereo not given in full) | inactive | inactive | inactive | inactive
20 | CC[C@H](NC(C)C)[C@H](O)c1ccc(O)c2[nH]c(=O)ccc12 | inactive | inactive | inactive | inactive

Row | SMILES | Potency [1] | Potency [2] | Potency [3] | Potency [4]
21 | CC1=C(C)C(=O)C(C(CCCCCC(=O)O)c2ccccc2)=C(C)C1=O (stereo not given) | inactive | inactive | inactive | inactive
22 | CCCc1cc(C(N)=S)ccn1 | inactive | inactive | inactive | inactive
23 | O=C(c1cc(O)c(O)c(O)c1)c1ccc(O)c(O)c1O | inactive | inactive | inactive | inactive
24 | CC(=O)N[C@H]1[C@H]([C@H](O)[C@H](O)CO)OC(C(=O)O)=C[C@@H]1N=C(N)N | inactive | inactive | inactive | inactive
25 | Cc1ccc(/C(=C\CN2CCCC2)c2ccccn2)cc1 | inactive | inactive | inactive | inactive
26 | OCC(O)CN1CCN(c2ccccc2)CC1 (stereo not given) | inactive | inactive | inactive | inactive
27 | Nc1nc(=O)n([C@@H]2O[C@H](CO)[C@@H](O)[C@@H]2F)cc1I | inactive | inactive | inactive | inactive
28 | O=C1C(CCS(=O)c2ccccc2)C(=O)N(c2ccccc2)N1c1ccccc1 (stereo not given) | inactive | inactive | inactive | inactive
29 | Cn1c(=O)c2c(ncn2CC2OCCO2)n(C)c1=O | inactive | inactive | inactive | inactive
30 | CCC(=O)O[C@]1(C(=O)COC)[C@@H](C)C[C@H]2[C@@H]3CCC4=CC(=O)C=C[C@]4(C)C3(F)[C@@H](O)C[C@@]21C (stereo not given in full) | inactive | inactive | inactive | inactive
31 | OC[C@H]1O[C@@H](OCCc2ccc(O)cc2)[C@H](O)[C@@H](O)[C@H]1O | inactive | inactive | inactive | inactive
32 | CC(O)Cn1cnc2c1c(=O)n(C)c(=O)n2C (stereo not given) | inactive | inactive | inactive | inactive
33 | CCCCC[C@H](O)C=C[C@H]1[C@H](O)CC(=O)[C@H]1CC=CCCCC(=O)O | inactive | inactive | inactive | inactive
34 | CCOC(=O)C(=O)c1csc(NC=O)n1 | inactive | inactive | inactive | inactive
35 | CCCCCOc1ccc(C2SC(=O)NC2=O)cc1OCC (stereo not given) | inactive | inactive | inactive | inactive
36 | O=C(O)COC(=O)Cc1ccccc1Nc1c(Cl)cccc1Cl | inactive | inactive | inactive | inactive
37 | Nc1c2c(nc3c1CCC3)CCCC2 | inactive | inactive | inactive | inactive
38 | O=c1cc(CO)occ1O | inactive | inactive | inactive | inactive
39 | CN1CCN(C2Cc3ccccc3Sc3ccc(Cl)cc32)CC1 (stereo not given) | inactive | inactive | inactive | inactive
40 | CC(C)=CCC/C(C)=C/CC/C(C)=C/C(=O)OCC(=O)[C@@]1(O)CC[C@H]2[C@@H]3CCC4=CC(=O)C=C[C@]4(C)[C@H]3[C@@H](O)C[C@@]21C | inactive | inactive | inactive | inactive

Row | SMILES | Potency [1] | Potency [2] | Potency [3] | Potency [4]
41 | O=C(O)CP(=O)(O)O | inactive | inactive | inactive | inactive
42 | C/C=C(/C(=C/C)c1ccc(OC(C)=O)cc1)c1ccc(OC(C)=O)cc1 | inactive | inactive | inactive | inactive
43 | Cc1cc(CC(=O)O)n(C)c1C(=O)c1ccc(Cl)cc1 | inactive | inactive | inactive | inactive
44 | CCn1cc(C(=O)O)c(=O)c2cc(F)c(N3CCNCC3)nc21 | inactive | inactive | inactive | inactive
45 | CCN1CCCC(OC(=O)C(c2ccccc2)c2ccccc2)C1 (stereo not given) | inactive | inactive | inactive | inactive
46 | NC(CSCC(=O)O)C(=O)O (stereo not given) | inactive | inactive | inactive | inactive
47 | C[C@H]1COc2c(C3(N)CC3)c(F)cc3c(=O)c(C(=O)O)cn1c23 | inactive | inactive | inactive | inactive
48 | Cc1ncc([N+](=O)[O-])n1C | inactive | inactive | inactive | inactive
49 | O=c1[nH]c2ccccc2c(=O)n1CCCl | inactive | inactive | inactive | inactive
50 | O=C(O)c1ccc(OCCN2CCCCC2)cc1 | inactive | inactive | inactive | inactive
51 | NC(=O)CCCCC1CCSS1 (stereo not given) | inactive | inactive | inactive | inactive
52 | Cc1ncc(CSSCc2cnc(C)c(O)c2CO)c(CO)c1O | inactive | inactive | inactive | inactive
53 | CCCCCCCCCCCCCCC[C@H](O)[C@@H](N)CO | inactive | inactive | inactive | inactive
54 | COc1ccc(CN(CCN(C)C)c2ncccn2)cc1 | inactive | inactive | inactive | inactive
55 | c1ccc(C(O[C@H]2CCCN(CCc3ccc4c(c3)OCO4)C2)c2ccccc2)cc1 | inactive | inactive | inactive | inactive
56 | Cc1ncc(COP(=O)(O)O)c(C=O)c1O | inactive | inactive | inactive | inactive
57 | CCOC(=O)C(=O)CCc1ccccc1 | inactive | inactive | inactive | inactive
58 | O=C1NC2CCCCN2C12CCN(CCCN1c3ccccc3CCc3ccc(Cl)cc31)CC2 (stereo not given) | inactive | inactive | inactive | inactive
59 | CN(C)CCCN1c2ccccc2Sc2ccc(C(F)(F)F)cc21 | inactive | inactive | inactive | inactive
60 | NC(=O)[C@@H]1CSSCCC(=O)N[C@@H](CCCCN=C(N)N)C(=O)NCC(=O)N[C@@H](CC(=O)O)C(=O)N[C@@H](Cc2c[nH]c3ccccc23)C(=O)N2CCC[C@H]2C(=O)N1 ([Mpa][hArg]GDWPC-NH2; disulfide 1-7) | inactive | inactive | inactive | inactive
